Measured values: PubChem BioAssay (NCATS)
Records with an inconclusive call do not appear. Activity calls are given as the source filed them. Calls come from the whole dose curve; as a rule, active = well fitted cell-killing curve with a large enough effect; inconclusive = small, poorly fitted or top-dose-only effect; inactive = flat fitted curve, though single readings scatter.

Key:
[1] = Cell Viability - LYMP2-025 (AID 976); note: series mostly up to about 92 µM
Summary of the method: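 Human lymphoblastoid LYMP2-025 cells, 2500/well, exposed 24 h at 37 C in complete medium in 1536-well qHTS. Viability as cellular ATP by CellTiter-Glo luminescence; AC50 from Hill fits of concentration-response data.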

[2] = Cell Viability - LYMP2-002 (AID 977); note: series mostly up to about 92 µM
Summary of the method: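 Luminescent ATP readout (CellTiter-Glo, 30 min room temperature) after 24 h compound exposure at 37 C of a human lymphoblastoid line, 2500 cells/well. AC50 values derived by standard Hill fitting of qHTS concentration-response data.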

[3] = Cell Viability - LYMP2-006 (AID 978); note: series mostly up to about 92 µM; nearly all actives have a fitted effect of over 60% in size
Summary of the method: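 qHTS, 1536-well; 2500 cells/well, 5 hr 37 C; cpd 24 hr 37 C; CellTiter-Glo 30 min RT; luminescence. Tetraoctylammonium bromide pos. ctrl. AC50 via Hill eqn.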

[4] = Cell Viability - LYMP2-007 (AID 979);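 note: cells exposed to compound for 24 h before reading; nearly all actives have a fitted effect of over 60% in size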
Summary of the method: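 Human lymphoblastoid LYMP2-007 cells (2500/well) preincubated 5 h at 37 C, then treated 24 h at 37 C in complete medium. Viability by CellTiter-Glo ATP luminescence after 30 min at room temperature; AC50 from Hill fits.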

[5] = Cell Viability - LYMP2-008 (AID 980); note: nearly all actives have a fitted effect of over 60% in size
Summary of the method: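 LYMP2-008 lymphoblastoid cells (2500/well) plated 5 h, then treated 24 h at 37 C in complete medium. Viability read as intracellular ATP by CellTiter-Glo luminescence after 30 min at room temperature; AC50 from Hill fits.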

[6] = Cell Viability - LYMP2-010 (AID 981); note: nearly all actives have a fitted effect of over 55% in size
Summary of the method: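 Human lymphoblastoid LYMP2-010 cells (2500/well) treated 24 h at 37 C in complete medium; viability read as intracellular ATP by CellTiter-Glo luminescence. AC50 from Hill fits of concentration-response data; tetraoctylammonium bromide positive control.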

[7] = Cell Viability - LYMP2-012 (AID 982);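 note: cellular ATP by luciferase luminescence where a drop means cytotoxicity; cells exposed to compound for one day before reading; nearly all actives have a fitted effect of over 55% in size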
[8] = Cell Viability - LYMP2-016 (AID 984); note: nearly all actives have a fitted effect of over 55% in size
Summary of the method: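 qHTS, 1536-well: 2500 LYMP2-016 cells/well, 5 hr 37 C, compound added, 24 hr 37 C, CellTiter-Glo 30 min RT, luminescence. Tetraoctylammonium bromide positive control. AC50 via Hill fit.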

[9] = Cell Viability - LYMP2-018 (AID 985);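 note: compound exposure lasted 24 hr at 37 °C; nearly all actives have a fitted effect of over 50% in size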
Summary of the method: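 Human lymphoblastoid LYMP2-018 cells, 2500/well, settled 5 hr at 37 C then exposed to compound 24 hr at 37 C; intracellular ATP measured by CellTiter-Glo luminescence. AC50 from Hill-equation concentration-response fits.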

[10] = Cell Viability - LYMP2-014 (AID 983); note: series mostly up to about 92 µM; nearly all actives have a fitted effect of over 50% in size
Summary of the method: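 LYMP2-014 human lymphoblastoid cells, 2500/well, treated 24 h at 37 C in complete medium; viability by CellTiter-Glo ATP luminescence after 30 min at room temperature. AC50 from Hill fits of qHTS concentration-response; tetraoctylammonium bromide positive control.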

Measured: Potency

CCCCOCCOCCOCCCC
inactive: [1] | [2] | [3] | [4] | [5] | [6] | [7] | [8] | [9]

Cc1ccccc1C(N)=O
inactive: [1] | [2] | [3] | [4] | [5] | [6] | [7] | [10] | [8] | [9]

CCCCC(=O)N(C)C
inactive: [1] | [2] | [3] | [4] | [5] | [6] | [7] | [10] | [8] | [9]

O=C(O)CNC(=O)c1ccc(CO)o1
inactive: [1] | [2] | [3] | [4] | [5] | [6] | [7] | [8] | [9]

CC(C)C=O
inactive: [1] | [2] | [3] | [4] | [5] | [6] | [7] | [8] | [9]

Nc1cc(Cl)c(N)c(Cl)c1
inactive: [1] | [2] | [3] | [4] | [5] | [6] | [7] | [10] | [8] | [9]

C=Cc1ccc(C=C)cc1
inactive: [1] | [2] | [3] | [4] | [5] | [6] | [7] | [8] | [9]

Cc1ccc2oc(=O)ccc2c1
inactive: [1] | [2] | [3] | [4] | [5] | [7] | [10] | [8] | [9]

CC(=O)OCc1ccco1
inactive: [1] | [2] | [3] | [4] | [5] | [6] | [7] | [8] | [9]

NC(=S)NNC(N)=S
inactive: [1] | [2] | [3] | [4] | [5] | [6] | [7] | [8] | [9]

Cc1ccccc1C#N
inactive: [1] | [2] | [3] | [4] | [5] | [6] | [7] | [8] | [9]

CC(C)CO
inactive: [1] | [2] | [3] | [4] | [5] | [6] | [7] | [8] | [9]

COc1ccc(N=[N+]([O-])c2ccc(OC)cc2)cc1
inactive: [1] | [2] | [3] | [4] | [5] | [6] | [7] | [10] | [8] | [9]

CCN(Cc1ccccc1)c1ccccc1
inactive: [1] | [2] | [3] | [4] | [5] | [6] | [7] | [10] | [8] | [9]

O=P(O)(OCc1ccccc1)OCc1ccccc1
inactive: [1] | [2] | [3] | [4] | [5] | [6] | [7] | [8] | [9]

O=C(O)/C=C/C(=O)O
inactive: [1] | [2] | [3] | [4] | [5] | [6] | [7] | [10] | [8] | [9]

CCCCCO
inactive: [1] | [2] | [3] | [4] | [5] | [6] | [7] | [8] | [9]

CCCCCCO
inactive: [1] | [2] | [3] | [4] | [5] | [6] | [7] | [10] | [8] | [9]

CC/C=C1/OC(=O)c2ccccc21
inactive: [1] | [2] | [3] | [5] | [6] | [7] | [10] | [8] | [9]

NC=O
inactive: [1] | [2] | [3] | [4] | [6] | [7] | [10] | [8] | [9]

Cc1ccc(Br)cc1
inactive: [1] | [2] | [3] | [4] | [6] | [7] | [10] | [8] | [9]

Nc1ccccc1[N+](=O)[O-]
inactive: [1] | [2] | [3] | [4] | [6] | [7] | [8] | [9]

CN(C)CCCNCCCN
inactive: [1] | [2] | [3] | [4] | [5] | [8] | [9]

C=C(C)C(=O)OCC(C)C
inactive: [1] | [2] | [3] | [4] | [6] | [7] | [10] | [8] | [9]

CCCCCCC(=O)O
inactive: [1] | [2] | [3] | [4] | [6] | [7] | [10] | [8] | [9]

Cc1ccc(S(=O)(=O)NC2CCCCC2)cc1
inactive: [1] | [2] | [3] | [4] | [6] | [7] | [10] | [8] | [9]

Clc1cc(Cl)cc(Cl)c1
inactive: [1] | [2] | [3] | [5] | [6] | [7] | [10] | [8] | [9]

Nc1cc(S(=O)(=O)O)ccc1O
inactive: [1] | [2] | [3] | [5] | [6] | [7] | [10] | [8] | [9]

CC#N
inactive: [1] | [2] | [3] | [5] | [6] | [7] | [10] | [8] | [9]

Cc1c(C(=O)O)cccc1[N+](=O)[O-]
inactive: [1] | [2] | [3] | [4] | [6] | [7] | [8] | [9]

CCNc1ccccc1
inactive: [1] | [2] | [3] | [4] | [6] | [7] | [10] | [8] | [9]

c1ccc(Oc2ccccc2)cc1
inactive: [1] | [2] | [3] | [4] | [6] | [7] | [10] | [8] | [9]

CC(=O)OCCC(C)C
inactive: [1] | [2] | [3] | [4] | [6] | [7] | [10] | [8] | [9]

CC(=O)OC(C)=O
inactive: [1] | [2] | [3] | [4] | [6] | [7] | [10] | [8] | [9]

O=C1C=CCCC1
inactive: [1] | [2] | [3] | [4] | [7] | [8] | [9]

OC1CCCC1
inactive: [1] | [2] | [3] | [4] | [6] | [7] | [10] | [8] | [9]

CC(=O)c1cc(C)oc1C
inactive: [1] | [2] | [3] | [5] | [6] | [7] | [10] | [8] | [9]

Cc1cscn1
inactive: [1] | [2] | [3] | [4] | [6] | [7] | [8] | [9]

O=C(O)c1ccccc1Cl
inactive: [1] | [2] | [3] | [4] | [6] | [7] | [10] | [8] | [9]

CCCC=O
inactive: [1] | [2] | [3] | [4] | [6] | [7] | [10] | [8] | [9]

C=CCCC
inactive: [1] | [2] | [3] | [5] | [6] | [7] | [10] | [8] | [9]

CCC(C)(C)OC
inactive: [1] | [2] | [3] | [4] | [6] | [7] | [10] | [8] | [9]

BrC/C=C/CBr
inactive: [1] | [2] | [3] | [4] | [6] | [7] | [10] | [8] | [9]

Cc1cc(C)cc(O)c1
inactive: [1] | [2] | [3] | [5] | [6] | [7] | [10] | [8] | [9]

O=C(O)c1ccc(CO)o1
inactive: [1] | [2] | [3] | [4] | [5] | [10] | [8] | [9]

CC(=O)Nc1ccc(C)cc1
inactive: [1] | [2] | [3] | [4] | [6] | [7] | [10] | [8] | [9]

CC(C)(C)OC=O
inactive: [1] | [2] | [3] | [4] | [8]

CCOC(=O)OCC
inactive: [1] | [2] | [3] | [4] | [6] | [7] | [10] | [8] | [9]

C=C(C)C(N)=O
inactive: [1] | [2] | [3] | [4] | [6] | [7] | [10] | [8] | [9]

O=C(O)c1cc(Cl)cc(Cl)c1
inactive: [1] | [2] | [3] | [4] | [6] | [7] | [10] | [8] | [9]

CCOC(=O)C(C)C(C)=O (stereo not given)
inactive: [1] | [2] | [3] | [4] | [6] | [7] | [10] | [8] | [9]

CCCC(Cl)CCCC(Cl)CCC(Cl)CCC(Cl)CCC(Cl)CCCC(Cl)CCC (stereo not given)
inactive: [1] | [2] | [3] | [4] | [6] | [7] | [10] | [8] | [9]

C1CCOC1
inactive: [1] | [2] | [3] | [4] | [6] | [7] | [8] | [9]

COC(=O)CCC(=O)OC
inactive: [1] | [2] | [3] | [4] | [6] | [7] | [10] | [8] | [9]

Cc1cccc2cccnc12
inactive: [1] | [2] | [3] | [4] | [6] | [7] | [10] | [8] | [9]

CO[Si](CCCNCCC[Si](OC)(OC)OC)(OC)OC
inactive: [1] | [2] | [3] | [4] | [6] | [7] | [10] | [8] | [9]

Cc1cc(C)c(N)cc1C
inactive: [1] | [2] | [3] | [4] | [6] | [7] | [10] | [8] | [9]

O=[N+]([O-])c1ccc2nc[nH]c2c1
inactive: [1] | [2] | [3] | [4] | [6] | [7] | [10] | [8] | [9]

Nc1ccc(Cl)cc1[N+](=O)[O-]
inactive: [1] | [2] | [3] | [5] | [6] | [7] | [8] | [9]

Cc1cc(C(=O)O)ccc1[N+](=O)[O-]
inactive: [1] | [2] | [3] | [6] | [7] | [10] | [8] | [9]

NC(=O)c1cccc([N+](=O)[O-])c1
inactive: [1] | [2] | [3] | [5] | [6] | [7] | [10] | [8] | [9]

O=C(O)c1cccc([N+](=O)[O-])c1
inactive: [1] | [2] | [3] | [5] | [6] | [7] | [10] | [8] | [9]
